This note sets out measurements from PubChem BioAssay (NCATS).

In assay [1] the target is Glutathione peroxidase 1 (Homo sapiens) (UniProt P07203). The assay is described as follows: Primary qHTS Assay for Inhibitors of Recombinant Selenoprotein Glutathione Peroxidase 1 (GPX1) (AID 1845191). Further: nearly all actives have a fitted effect of over 65% in size. Summed up:
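GPX1 10 nM, GR 100 nM, GSH 1 mM, NADPH 0.5 mM, CHP 0.5 mM (final). 30-min cpd preincubation, RT. Ex340/Em450 read t=0, t=15 min.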
(In qHTS, concentration-response curves come from the screen itself.)

Assay [2] concerns the target Phospholipid hydroperoxide glutathione peroxidase GPX4 (Homo sapiens) (UniProt P36969). Nature of the assay: Primary qHTS Assay for Inhibitors of Recombinant Selenoprotein Glutathione Peroxidase 4 (GPX4) (AID 1845192). Further: nearly all actives have a fitted effect of over 65% in size. Summed up: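 qHTS, GR-coupled: GPX4 200 nM + cpd 30 min RT → GSH 1 mM, NADPH 0.5 mM, GR 100 nM → CHP 0.5 mM start; fluor 340/450 at t0 and t15 min; no-enzyme wells as control.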

The target in assay [3] is Luciferin 4-monooxygenase (Photinus pyralis) (UniProt P08659). Nature of the assay: Primary firefly luciferase (FLuc) qHTS assay for identification of artifact compounds. (AID 1845220). Further: nearly all actives have a fitted effect of over 60% in size. The essentials: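 In this counter-screen for luciferase artifacts, test compounds met substrate (10 uM each luciferin and ATP) before 10 nM enzyme started the reaction. Light output was measured 5 min later.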

Assay [4] is described as follows: Primary fluorescence-based thiol-reactive (MSTI) qHTS assay for identification of artifact compounds. (AID 1845221). Further: nearly all actives have a fitted effect of over 65% in size. Further: potency means the concentration at half of the fitted maximal effect.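 On activity change, negative = thiol reactive: series mostly up to about 54 µM; thiol-reactive compounds lower the probe fluorescence signal.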 Summed up: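 Reactivity toward the thiol probe MSTI (4 uM) is scored by fluorescence at Ex/Em 525/598 nm after 1 h at room temperature. Acetyl-MSTI and MSTI define the activity scale.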

Unmarked numbers belong to inactive results. Inconclusive results are not listed. Activity calls are given as the source filed them. The call rests on the fitted dose curve; in most records, active means well fitted curve in the direction sought with a large enough effect; inconclusive means small, poorly fitted or top-dose-only effect, or another doubt; inactive means no such curve, though single readings can be large; an effect the other way counts as inactive or inconclusive.

Glutathione peroxidase 1 (Homo sapiens), sequence (P07203 whole entry, looked up): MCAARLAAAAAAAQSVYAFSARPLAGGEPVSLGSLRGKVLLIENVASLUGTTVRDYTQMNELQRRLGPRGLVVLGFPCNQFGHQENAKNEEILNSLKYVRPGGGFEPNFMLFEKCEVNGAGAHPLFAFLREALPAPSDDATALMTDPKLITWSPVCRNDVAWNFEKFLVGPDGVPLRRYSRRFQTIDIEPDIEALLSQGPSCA
Phospholipid hydroperoxide glutathione peroxidase GPX4 (Homo sapiens), sequence (P36969 whole entry, looked up): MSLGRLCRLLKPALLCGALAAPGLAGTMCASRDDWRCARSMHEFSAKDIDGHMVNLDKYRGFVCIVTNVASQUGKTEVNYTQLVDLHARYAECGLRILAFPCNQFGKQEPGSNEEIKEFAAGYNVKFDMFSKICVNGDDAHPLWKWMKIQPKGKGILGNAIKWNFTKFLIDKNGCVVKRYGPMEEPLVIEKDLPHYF

Consider `C/C(=C/CO)CC[C@H]1[C@]2(C)C[C@H](O)CC(C)(C)[C@H]2CC[C@]1(C)O`, for which the Potency entry in assay [1], in assay [2], in assay [3] and in assay [4] was “inactive” in each case.

With `C[C@@H]1O[C@@H](O[C@H]2[C@H](O[C@H]3[C@H](O[C@H]4CC[C@@]5(C)C(CC[C@]6(C)C5CC=C5[C@@H]7CC(C)(C)CC(=O)[C@]7(C)CC[C@]56C)[C@@]4(C)CO)O[C@H](C(=O)O)[C@@H](O)[C@@H]3O)O[C@H](CO)[C@H](O)[C@@H]2O)[C@H](O)[C@H](O)[C@H]1O` (stereo partly drawn), the Potency entry in assay [1] and in assay [2] was “inactive” each time. In addition, in assay [3], the outcome was “inactive [at 11.6 µM]”. Further, the activity change, negative = thiol reactive in assay [4] is 40% [at 11.5 µM].

Regarding `C=C1C(=O)OC2CC(COC(=O)C(C)C)=C(C(C)CCCOC(C)=O)[C@@H](OC(C)=O)C12` (stereo partly drawn), the Potency entry in assay [1], in assay [2], in assay [3] and in assay [4] was “inactive” in each case.

As to `COC(=O)C1=COC(OC2OC(CO)C(O)C(O)C2O)C2C(COC(=O)/C=C/c3ccc(O)cc3)C(O)C(O)C12` (stereo not drawn), the Potency entry in assay [1], in assay [2] and in assay [3] was “inactive” each time. Besides, the Potency in assay [4] is 5.82 µM (active).

As for `CC1(C)CC[C@]2(C(=O)O)CC[C@]3(C)C(=CCC4[C@@]5(C)CC[C@H](O[C@@H]6O[C@H](C(=O)O)[C@@H](O)[C@H](O)[C@H]6O)C(C)(C)C5CC[C@]43C)C2C1` (stereo partly drawn), the Potency result in assay [1], in assay [2], in assay [3] and in assay [4] was “inactive” each time.

Turning to `CC(=O)OC1CC(C(C)(C)O)OC2CCC3(C)OC4=C(C(=O)C=C5C(C)C(OC(C)=O)C6(C)C(C)OC546)C(O)C3C12C` (stereo not drawn), the Potency entry in assay [1], in assay [2], in assay [3] and in assay [4] was “inactive” each time.

`CC1=C[C@H](O)[C@H]2C(C)(C)CCC[C@]2(C)[C@@]1(O)CO`: the Potency entry in assay [1], in assay [2], in assay [3] and in assay [4] was “inactive” throughout.
